In PubChem BioAssay (Tox21):
Records with an inconclusive call do not appear. Activity calls are given as the source filed them. Unless noted, calls follow the shape of the dose curve; as a rule, active = well fitted curve in the direction sought with a large enough effect in the repeat runs; inconclusive = weak or mixed curves; inactive = no such curve, though single readings can be large; an effect the other way counts as inactive or inconclusive.

Experiments:
[1] = molecular target: Peroxisome proliferator-activated receptor gamma (Homo sapiens) (UniProt P37231); test: qHTS assay to identify small molecule antagonists of the peroxisome proliferator-activated receptor gamma (PPARg) signaling pathway (AID 743191; calls by dose curve; also: series mostly up to about 63 µM; nearly all actives have a fitted effect of over 30% in size)
Procedure, shortened: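 GeneBLAzer PPARg UAS-bla HEK293H cells carrying a UAS-driven beta-lactamase reporter were plated at 3000 cells/well, preincubated 5 h at 37C, then given compound for 17 h at 37C; LiveBLAzer B/G FRET substrate was read after 1 h at room temperature.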

[2] = qHTS assay to identify small molecule antagonists of the peroxisome proliferator-activated receptor gamma (PPARg) signaling pathway - cell viability counter screen (AID 743194); also: nearly all actives have a fitted effect of over 55% in size
Procedure, shortened: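 PPARg-UAS-bla HEK293H cells were plated, rested 5 h at 37 C, then treated with compounds plus rosiglitazone (50 nM final) for 17 h at 37 C; viability was then read by CellTiter-Glo luminescence after 30 min at room temperature.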

[3] = qHTS assay for small molecule agonists of the antioxidant response element (ARE) signaling pathway - cell viability counter screen (AID 743203; calls by dose curve; also: nearly all actives have a fitted effect of over 55% in size)
Procedure, shortened: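 ATP content via CellTiter-Glo luminescence served as the viability measure. Cells: ARE-bla HepG2, 2,000 per well. Exposure: 16 hrs, 37C/5% CO2.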

[4] = qHTS assay for small molecule activators of the heat shock response signaling pathway - cell viability counter screen (AID 743209); also: nearly all actives have a fitted effect of over 50% in size
Procedure, shortened: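 Compounds dissolved in DMSO were added to overnight-plated HSE-bla HeLa cells and left 5 h at 37 C. Cell viability was quantified by luminescence using CellTiter-Glo.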

[5] = qHTS assay for small molecule activators of the heat shock response signaling pathway (AID 743210; active = well fitted activation curve with a large enough effect in the signal ratio in the repeat runs, with a control signal flat, not every such curve was filed as active; the % refers to the signal ratio; also: series mostly up to about 63 µM)
Procedure, shortened: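 Heat shock element–beta-lactamase HeLa reporter cells; qHTS with compounds for 5 h at 37 C; detection by FRET substrate fluorescence after 2.5 h at RT.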

[6] = qHTS assay to identify small molecule antagonists of the peroxisome proliferator-activated receptor delta (PPARd) signaling pathway - cell viability counter screen (AID 743213); also: nearly all actives have a fitted effect of over 50% in size
Procedure, shortened: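 Same-well viability: cells pre-incubated 5 h, dosed with compound plus 300 nM L165041, kept 17 h at 37 C, FRET substrate 2 h RT, then CellTiter-Glo 30 min RT and luminescence.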

[7] = molecular target: Bile acid receptor (Homo sapiens) (UniProt Q96RI1); test: qHTS assay to identify small molecule antagonists of the farnesoid-X-receptor (FXR) signaling pathway (AID 743217; active = well fitted inhibition curve with a large enough effect in the signal ratio in the repeat runs, not every such curve was filed as active; the % refers to the signal ratio)
Procedure, shortened: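 Test compounds are pin-transferred onto FXR-bla HEK 293T cells, then chenodeoxycholic acid is added at 50 uM final. After 16 h at 37 °C, LiveBLAzer B/G substrate is applied for 2 h at room temperature and fluorescence read.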

[8] = qHTS assay to identify small molecule agonists of the farnesoid-X-receptor (FXR) signaling pathway - cell viability counter screen (AID 743218); also: nearly all actives have a fitted effect of over 45% in size
Procedure, shortened: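 Quantitative HTS counter screen measuring ATP-based viability via CellTiter-Glo luminescence in HEK 293T cells carrying a UAS-driven beta-lactamase reporter, after 16 h compound exposure at 37 C.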

[9] = molecular target: Bile acid receptor (Homo sapiens) (UniProt Q96RI1); test: qHTS assay to identify small molecule agonists of the farnesoid-X-receptor (FXR) signaling pathway (AID 743220; active = well fitted activation curve with a large enough effect in the signal ratio in the repeat runs, not every such curve was filed as active; the % refers to the signal ratio)
Procedure, shortened: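 FXR-UAS-bla HEK 293T cells carrying a UAS-driven beta-lactamase reporter were plated for 5 h at 37C/5% CO2, then exposed to DMSO-dissolved Tox21 10K compounds for 16 h at 37C. A LiveBLAzer B/G FRET substrate was loaded for 2 h at room temperature before fluorescence reading.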

[10] = qHTS assay to identify small molecule antagonists of the farnesoid-X-receptor (FXR) signaling pathway - cell viability counter screen (AID 743221; active = well fitted cell-killing curve with a large enough effect in the repeat runs, not every such curve was filed as active; also: nearly all actives have a fitted effect of over 50% in size)
Procedure, shortened: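 HEK 293T FXR-bla cells, 5 h pre-incubation; compound + CDCA 50 uM final, 16 h, 37 C; beta-lactamase FRET read first, then CellTiter-Glo luminescence, 30 min RT.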

[11] = molecular target: Vitamin D3 receptor (Homo sapiens) (UniProt P11473); test: qHTS assay to identify small molecule agonists of the vitamin D receptor (VDR) signaling pathway (AID 743222; calls by dose curve)
Procedure, shortened: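 Tox21 cell reporter format: VDR-bla line, 16 h compound exposure in 5% CO2 at 37C, then fluorescence intensity after 2 h with LiveBLAzer B/G FRET substrate.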

[12] = molecular target: Vitamin D3 receptor (Homo sapiens) (UniProt P11473); test: qHTS assay to identify small molecule antagonists of the vitamin D receptor (VDR) signaling pathway (AID 743223; active = well fitted inhibition curve with a large enough effect in the signal ratio in the repeat runs, not every such curve was filed as active; the % refers to the signal ratio)
Procedure, shortened: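 Beta-lactamase reporter read-out: FRET substrate fluorescence after 2 h at room temperature, following 16 h exposure of VDR-bla cells to test compound plus 3 nM (final) 1alpha,25-dihydroxyvitamin D3 agonist at 37C.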

[13] = qHTS assay to identify small molecule that activate the aryl hydrocarbon receptor (AhR) signaling pathway - cell viability counter screen (AID 743086);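 also: HepG2 liver cells carrying the AhR DRE luciferase reporter; series mostly up to about 70 µM; nearly all actives have a fitted effect of over 45% in size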
Procedure, shortened: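 HepG2-AhR-luc (HG2L7.5c1) cells, 4000/well, were preincubated 5 h at 37C, exposed to compound in qHTS format for 24 hr at 37C, then given CellTiter-Fluor for 30 min; viability was read as fluorescence in the reporter wells.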

[14] = qHTS assay for small molecule agonists of the antioxidant response element (ARE) signaling pathway (AID 743202; active = well fitted activation curve with a large enough effect in the signal ratio in the repeat runs, not every such curve was filed as active; the % refers to the signal ratio)
Procedure, shortened: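 Following a 16 h, 37 C exposure of reporter HepG2 cells (ARE-driven beta-lactamase, 2,000 cells/well) to compounds, FRET substrate was applied for 2 h at room temperature and fluorescence intensity recorded.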

[15] = qHTS assay to identify small molecule agonists of the peroxisome proliferator-activated receptor delta (PPARd) signaling pathway - cell viability counter screen (AID 743211); also: nearly all actives have a fitted effect of over 55% in size
Procedure, shortened: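 Read-out: CellTiter-Glo luminescence, 30 min RT, measured in the same wells as the beta-lactamase reporter. Cells: GeneBLAzer PPAR delta UAS-bla HEK293H, 3000 cells/well, compound exposure 17 h at 37C.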

[16] = molecular target: Peroxisome proliferator-activated receptor delta (Homo sapiens) (UniProt Q03181); test: qHTS assay to identify small molecule agonists of the peroxisome proliferator-activated receptor delta (PPARd) signaling pathway (AID 743212; calls by dose curve)
Procedure, shortened: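 Beta-lactamase reporter read by fluorescence (LiveBLAzer B/G FRET, 2 h, room temperature). Test agents, in DMSO, incubated at 37 C with PPARd-bla HEK293H cells.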

[17] = molecular target: Peroxisome proliferator-activated receptor delta (Homo sapiens) (UniProt Q03181); test: qHTS assay to identify small molecule antagonists of the peroxisome proliferator-activated receptor delta (PPARd) signaling pathway (AID 743215; active = well fitted inhibition curve with a large enough effect in the signal ratio in the repeat runs, not every such curve was filed as active; the % refers to the signal ratio;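 also: cells stimulated with agonist L165041 at 300 nM final during compound exposure; series mostly up to about 62 µM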)
Procedure, shortened: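 Here, a reporter line (HEK293H, beta-lactamase under a UAS) measures PPARd signaling. Compounds are tested against agonist L165041 at 300 nM final concentration over 17 h at 37 C, with fluorescence read after substrate.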

[18] = qHTS assay to identify aromatase inhibitors - cell viability counter screen (AID 743084);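 also: cells stimulated with testosterone during compound exposure; nearly all actives have a fitted effect of over 55% in size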
[19] = molecular target: Aryl hydrocarbon receptor (Homo sapiens) (UniProt P35869); test: qHTS assay to identify small molecule that activate the aryl hydrocarbon receptor (AhR) signaling pathway (AID 743085); also: nearly all actives have a fitted effect of over 15% in size; also: potency is read from the fitted curve at half-maximal effect;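 as to activation: HG2L7.5c1 human HepG2 liver cells with stably integrated DRE-driven firefly reporter; series mostly up to about 70 µM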
Procedure, shortened: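 Luminescence read-out: ONE-Glo reagent, 30 min at room temperature, in HG2L7.5c1 HepG2 reporter cells treated 24 h at 37C. Viability was measured beforehand by CellTiter-Fluor fluorescence after 30 min at 37C.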

[20] = molecular target: Peroxisome proliferator-activated receptor gamma (Homo sapiens) (UniProt P37231); test: qHTS assay to identify small molecule agonists of the peroxisome proliferator-activated receptor gamma (PPARg) signaling pathway (AID 743094; active = well fitted activation curve with a large enough effect in the signal ratio in the repeat runs, not every such curve was filed as active; the % refers to the signal ratio)
Procedure, shortened: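 Agonism was assessed in a beta-lactamase reporter system, HEK293H cells with a stably integrated UAS-bla construct under PPARg control; the 17 h treatment at 37C preceded a 1 h room-temperature FRET substrate read.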
% is scaled to controls: 0 for no effect and ±100 for the full control effect.

Sequence of Peroxisome proliferator-activated receptor gamma (Homo sapiens) (P37231 whole entry, looked up): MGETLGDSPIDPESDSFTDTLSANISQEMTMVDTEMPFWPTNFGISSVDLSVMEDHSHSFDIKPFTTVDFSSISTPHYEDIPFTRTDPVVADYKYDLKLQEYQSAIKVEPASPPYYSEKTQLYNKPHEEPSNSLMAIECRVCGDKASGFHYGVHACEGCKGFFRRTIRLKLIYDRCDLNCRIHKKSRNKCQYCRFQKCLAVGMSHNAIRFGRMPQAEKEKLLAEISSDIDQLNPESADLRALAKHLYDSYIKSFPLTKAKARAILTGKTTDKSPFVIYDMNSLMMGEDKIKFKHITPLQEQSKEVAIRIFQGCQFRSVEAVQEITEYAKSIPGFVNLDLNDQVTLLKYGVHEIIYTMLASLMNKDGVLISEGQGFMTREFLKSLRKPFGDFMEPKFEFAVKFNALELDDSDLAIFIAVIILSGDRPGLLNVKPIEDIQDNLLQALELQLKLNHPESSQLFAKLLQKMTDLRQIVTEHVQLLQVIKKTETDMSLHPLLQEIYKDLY
Sequence of Vitamin D3 receptor (Homo sapiens) (P11473 whole entry, looked up): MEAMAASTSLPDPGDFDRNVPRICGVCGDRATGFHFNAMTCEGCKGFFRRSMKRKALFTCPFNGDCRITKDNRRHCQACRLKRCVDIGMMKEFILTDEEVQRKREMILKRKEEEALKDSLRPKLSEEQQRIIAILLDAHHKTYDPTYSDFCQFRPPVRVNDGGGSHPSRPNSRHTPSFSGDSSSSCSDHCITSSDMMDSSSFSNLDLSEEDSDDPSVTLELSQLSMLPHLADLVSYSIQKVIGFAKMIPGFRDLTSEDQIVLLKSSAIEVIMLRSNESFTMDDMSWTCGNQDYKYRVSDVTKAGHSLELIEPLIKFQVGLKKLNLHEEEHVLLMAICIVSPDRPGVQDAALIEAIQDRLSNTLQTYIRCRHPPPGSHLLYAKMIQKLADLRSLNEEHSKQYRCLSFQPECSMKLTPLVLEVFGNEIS
Sequence of Bile acid receptor (Homo sapiens) (Q96RI1 whole entry, looked up): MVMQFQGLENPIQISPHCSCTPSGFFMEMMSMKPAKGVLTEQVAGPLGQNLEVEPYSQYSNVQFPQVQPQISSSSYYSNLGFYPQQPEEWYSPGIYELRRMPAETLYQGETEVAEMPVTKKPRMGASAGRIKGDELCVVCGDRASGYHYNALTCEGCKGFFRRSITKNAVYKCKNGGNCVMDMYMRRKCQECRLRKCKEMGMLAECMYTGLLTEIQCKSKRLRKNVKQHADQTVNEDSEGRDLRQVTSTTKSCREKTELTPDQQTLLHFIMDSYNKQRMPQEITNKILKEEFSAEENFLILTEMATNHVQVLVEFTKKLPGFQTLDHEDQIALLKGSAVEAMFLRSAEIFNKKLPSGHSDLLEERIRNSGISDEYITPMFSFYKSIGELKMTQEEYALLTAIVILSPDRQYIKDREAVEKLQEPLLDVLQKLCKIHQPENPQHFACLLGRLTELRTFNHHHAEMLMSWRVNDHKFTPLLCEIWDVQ
Sequence of Aryl hydrocarbon receptor (Homo sapiens) (P35869 whole entry, looked up): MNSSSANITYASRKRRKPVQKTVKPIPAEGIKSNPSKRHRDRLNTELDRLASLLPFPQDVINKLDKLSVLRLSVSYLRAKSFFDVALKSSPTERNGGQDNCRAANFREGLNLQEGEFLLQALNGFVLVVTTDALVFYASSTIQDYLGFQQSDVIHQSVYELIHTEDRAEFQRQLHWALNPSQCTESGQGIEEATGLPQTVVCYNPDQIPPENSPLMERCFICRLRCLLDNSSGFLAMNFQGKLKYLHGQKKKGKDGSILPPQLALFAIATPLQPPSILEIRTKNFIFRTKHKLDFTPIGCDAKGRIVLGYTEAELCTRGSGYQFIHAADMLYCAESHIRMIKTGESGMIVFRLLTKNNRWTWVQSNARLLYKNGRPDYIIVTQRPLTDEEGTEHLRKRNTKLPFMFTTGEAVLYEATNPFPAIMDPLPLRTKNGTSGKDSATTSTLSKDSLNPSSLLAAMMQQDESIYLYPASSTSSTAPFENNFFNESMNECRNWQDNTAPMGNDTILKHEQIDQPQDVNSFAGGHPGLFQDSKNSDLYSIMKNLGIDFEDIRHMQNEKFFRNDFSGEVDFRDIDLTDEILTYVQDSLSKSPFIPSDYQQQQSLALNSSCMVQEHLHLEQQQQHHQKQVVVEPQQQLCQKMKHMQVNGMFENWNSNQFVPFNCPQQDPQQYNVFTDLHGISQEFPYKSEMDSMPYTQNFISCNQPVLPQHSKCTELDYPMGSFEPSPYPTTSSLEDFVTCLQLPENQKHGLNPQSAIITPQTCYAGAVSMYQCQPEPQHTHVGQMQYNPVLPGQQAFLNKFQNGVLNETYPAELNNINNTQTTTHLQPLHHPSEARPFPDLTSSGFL
Sequence of Peroxisome proliferator-activated receptor delta (Homo sapiens) (Q03181 whole entry, looked up): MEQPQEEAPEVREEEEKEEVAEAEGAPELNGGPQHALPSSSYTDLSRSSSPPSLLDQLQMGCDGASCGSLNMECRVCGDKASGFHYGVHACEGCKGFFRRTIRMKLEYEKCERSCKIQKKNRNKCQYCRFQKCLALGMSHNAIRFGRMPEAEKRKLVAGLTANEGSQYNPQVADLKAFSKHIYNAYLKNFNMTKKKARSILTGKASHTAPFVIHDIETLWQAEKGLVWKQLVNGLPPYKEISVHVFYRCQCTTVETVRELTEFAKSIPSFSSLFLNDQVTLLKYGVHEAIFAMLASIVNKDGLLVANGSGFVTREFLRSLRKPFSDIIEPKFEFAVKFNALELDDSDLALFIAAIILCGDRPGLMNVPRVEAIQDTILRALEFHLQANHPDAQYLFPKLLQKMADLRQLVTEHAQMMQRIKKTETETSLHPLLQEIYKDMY

CCOCCOC(=O)/C=C/c1ccc(OC)cc1
inactive: Potency [1] | outcome [2] | outcome [3] | outcome [4] | outcome [5] | outcome [6] | Potency [7] | Potency [8] | Potency [9] | outcome [10] | outcome [11] | outcome [12]

O=P(O)(O)OP(=O)(O)O
inactive: Potency [13] | outcome [2] | Potency [14] | outcome [3] | outcome [4] | outcome [5] | outcome [15] | outcome [6] | Potency [8] | outcome [10] | outcome [11] | outcome [12]

Cc1ccc2ccc(Cl)cc2n1
inactive: Potency [1] | outcome [2] | Potency [14] | outcome [3] | outcome [4] | outcome [5] | outcome [15] | outcome [16] | outcome [6] | outcome [17] | Potency [8] | outcome [10] | outcome [11] | outcome [12]

CCC(C)(CCC(C)C)C(=O)O (stereo not given)
inactive: Potency [13] | outcome [2] | Potency [14] | outcome [3] | outcome [4] | outcome [15] | outcome [16] | outcome [6] | outcome [17] | Potency [8] | outcome [10] | outcome [11] | outcome [12]

CC(C)(C)c1n[nH]c(=S)n(N)c1=O
inactive: Potency [18] | Potency [13] | Potency [14] | outcome [3] | outcome [4] | outcome [5] | Potency [8] | outcome [10] | outcome [11]

Brc1ccc(-c2ccccc2)cc1
inactive: Potency [19] | Potency [13] | outcome [2] | Potency [14] | outcome [3] | outcome [4] | outcome [5] | outcome [15] | Potency [8] | outcome [10] | outcome [11] | outcome [12]

NS(=O)(=O)c1cc2c(cc1Cl)CN(C1CCCCC1)C2=O
inactive: Potency [1] | outcome [2] | Potency [14] | outcome [3] | outcome [4] | outcome [5] | outcome [15] | outcome [6] | Potency [8] | Potency [9] | outcome [10] | outcome [12]

Oc1ccccc1-c1nnco1
inactive: outcome [2] | Potency [14] | outcome [3] | outcome [4] | outcome [5] | outcome [15] | outcome [6] | Potency [8] | outcome [10] | outcome [11] | outcome [12]

CC(C)C[C@H](NC(=O)CNC(=O)[C@H](Cc1ccc(O)cc1)NC(=O)[C@H](CO)NC(=O)[C@H](Cc1c[nH]c2ccccc12)NC(=O)[C@H](Cc1cnc[nH]1)NC(=O)[C@@H]1CCC(=O)N1)C(=O)N[C@@H](CCCN=C(N)N)C(=O)N1CCC[C@H]1C(=O)NCC(N)=O (stereo in doubt)
inactive: Potency [13] | Potency [14] | outcome [4] | outcome [15] | outcome [6] | Potency [7] | outcome [10] | outcome [11] | outcome [12]

CN1CCN(CC(=O)N2c3ccccc3C(=O)Nc3cccnc32)CC1
inactive: Potency [13] | outcome [20] | ratio activity, negative = inhibition [1] 0.895% [at 5.95 µM] | activity change, negative = cytotoxicity [2] 4.99% [at 5.95 µM] | activation [14] 3.2% [at 8.36 µM] | viability change, negative = cytotoxic [3] 1.72% [at 8.36 µM] | activation [5] -0.267% [at 5.95 µM] | activity change, negative = cytotoxicity [15] -5.11% [at 5.95 µM] | activation [16] -1.15% [at 5.95 µM] | viability change, negative = cytotoxic [6] 18.4% [at 6.26 µM] | ratio activity, negative = inhibition [17] 1.31% [at 6.26 µM] | viability change, negative = cytotoxic [8] 9.72% [at 5.95 µM] | activity change, negative = cytotoxicity [10] -5.73% [at 5.95 µM] | activation [11] 2.22% [at 6.01 µM] | activity change, negative = inhibition [12] -1.37% [at 6.95 µM]

CCOc1cc([N+](=O)[O-])c(OCC)cc1N1CCOCC1
inactive: Potency [18] | outcome [20] | outcome [2] | Potency [14] | outcome [3] | outcome [4] | outcome [5] | outcome [15] | outcome [6] | Potency [8] | outcome [10] | outcome [11] | outcome [12]

O=C(O)c1cc(Cl)cc([N+](=O)[O-])c1Cl
inactive: Potency [19] | Potency [13] | outcome [20] | Potency [1] | outcome [2] | outcome [3] | outcome [4] | outcome [5] | outcome [15] | outcome [6] | Potency [7] | Potency [8] | Potency [9] | outcome [10] | outcome [11] | outcome [12]

CC(C)C(=O)OCc1cccc(OC(=O)[C@@H]2N3C(=O)[C@@H](NC(=O)Cc4ccccc4)[C@H]3SC2(C)C)c1
inactive: Potency [1] | outcome [2] | Potency [14] | outcome [3] | outcome [5] | outcome [15] | outcome [16] | outcome [6] | outcome [17] | Potency [8] | outcome [10] | outcome [11] | outcome [12]

CC(C)(C)c1nnc(NS(=O)(=O)c2ccc(N)cc2)s1
inactive: Potency [14] | outcome [3] | outcome [4] | outcome [5] | outcome [15] | outcome [16] | outcome [17] | Potency [8] | outcome [10] | outcome [11]

O=C(c1ccc(O)cc1)c1ccc(O)c(O)c1O
active: Potency [19] 61.4 µM
inactive: outcome [20] | outcome [2] | Potency [14] | outcome [3] | outcome [4] | outcome [5] | outcome [15] | outcome [16] | outcome [6] | outcome [17] | Potency [8] | Potency [9] | outcome [11] | outcome [12]

Cc1ccccc1N=O
inactive: Potency [13] | outcome [2] | outcome [3] | outcome [4] | outcome [5] | outcome [15] | outcome [16] | outcome [6] | Potency [7] | Potency [8] | Potency [9] | outcome [10] | outcome [11] | outcome [12]
